Experiment in all cases: PBM binding z-score (relative to random genomic background probes); higher = stronger binding; sequences stand for … in GC…GCGATTGACAGCGTAGAATGAAGG
The subject of test [1] is RARb homodimer (NR concentration 270 nM). A digest of the protocol:
(§1)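 Binding z-scores were set against random background probes. The data came from custom Agilent 4×180K protein-binding microarrays carrying double-stranded probes with 34-nt variable regions, incubated 1 h with ligand-free nuclear receptor dimers. Partner-specific antibodies detected binding, and scanned fluorescence was regression-normalized.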

The subject of test [2] is RARg:RXRa (NR concentration 270 nM, RXRa partner concentration 90 nM). The method in brief: as §1
Test [3] concerns RARg homodimer (NR concentration 270 nM). A digest of the protocol:
as §1

Test [4] concerns RXRa DBDmut IVT, anti-RXR (DBD mutation: RXRa K156A/R161A, NR concentration 90 nM). A digest of the protocol:
as §1

In test [5] the test system is RXRa homodimer (NR concentration 180 nM). The method in brief: as §1
The subject of test [6] is THRa:RXRa (NR concentration 90 nM, RXRa partner concentration 90 nM). A digest of the protocol:
as §1

Test [7] deals with THRa homodimer (NR concentration 90 nM). The method in brief: as §1
Test [8] relates to VDR homodimer (NR concentration 270 nM). A digest of the protocol:
as §1

On to TCTAGCAGGTCAGAGGGTCACTCAAGAGGTACGG, for which the PBM binding z-score in test [1] is 4.51; in test [2], 5.64; in test [3] it was 5.13; in test [4] it was 0.85; in test [5], 5.09; in test [6] it was 3.03. Further, the PBM binding z-score came out at 0.408 in test [7] and 1.72 in test [8].

As to CGTCCAAGGTCAGAGAGGACAGTGAATGCCGAGT, the PBM binding z-score stood at 4.12 in test [1]; 4.57 in test [2]; 5.67 in test [3]; 2.6 in test [4]; 3.68 in test [5]; 3.67 in test [6]. The PBM binding z-score in test [7] was found to be 2.08; in test [8], 2.85.

Regarding ATCGAAAGGTCGGAGGTGAGTATACCCACCCGAA, the PBM binding z-score was 2.03 in test [1]; 3.26 in test [2]; 3 in test [3]; 0.388 in test [4]; 3.28 in test [5]; 1.77 in test [6]. The PBM binding z-score in test [7] was -0.0288; in test [8], 0.152.

With CCTATTGGGCCATCAGGTCATTGATATCAACGTT, the PBM binding z-score in test [1] was determined as 2.49; in test [2], 2.26; in test [3], 1.88; in test [4], 0.643; in test [5] it was 1.39; in test [6] it was 3.3. Moreover, the PBM binding z-score is 2.98 in test [7] and 1.87 in test [8].

CCTTACGGGTCAAGGTTATAGCACGGGTGGTACG: the PBM binding z-score in test [1] worked out at 3.41; in test [2] it was 5; in test [3], 5.02; in test [4], 0.875; in test [5], 5.55; in test [6], 3.02. Also, the figures for the PBM binding z-score in test [7] and in test [8] were 0.771 and 1.46, respectively.

For GCTATTAGTAGAAAGGGCAACCGAATGATTCTCG, the PBM binding z-score in test [1] is 1.83; in test [2], 0.904; in test [3], 1.32; in test [4] it was 0.538; in test [5], 0.634; in test [6], 0.234. Moreover, the PBM binding z-score was -0.401 in test [7] and -0.301 in test [8].

Take CCTAGCAGGCCAGGGTCAGTCAAGCATTTCGCTT: the PBM binding z-score in test [1] was 2.16; in test [2], 2.07; in test [3] it was 1.85; in test [4], -0.296; in test [5], 1.65; in test [6], 1.75. For the same sequence, the PBM binding z-score in test [7] amounted to 0.116; in test [8] it was 0.172.

The values above are taken from the supplement of paper PMC6555819.
